Source: PubChem BioAssay (NCI)
Values joined by “and” are separate entries in the source; they are usually repeats but may differ in a detail not shown here. Identical values can stand only once. About 79,000 compounds went through this panel and 15% of them were active in at least one assay; those are over-represented in the sample as a whole. Some structures have more than one record in an assay (separate samples or runs), and their calls can disagree. Active and inactive are the calls of the source. No stated cut-off is given here; in the data, active means growth inhibition above about 70%; inactive means the rest.

Tests used:
[1] = NCI Yeast Anticancer Drug Screen. Data for the rad52 strain (AID 147);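 further: 0% = growth of vehicle-treated control cultures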; details: S. cerevisiae rad52 mutant growth inhibition, stronger effect = higher value
How it was run: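 Growth of repair-deficient yeast cells was compared between compound-treated and vehicle-treated cultures to give percent inhibition.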

[2] = NCI Yeast Anticancer Drug Screen. Data for the wt1 strain (AID 149);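 further: 0% = growth of vehicle-treated wt1 cultures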; details: S. cerevisiae wt1 strain (SPY 50644) growth inhibition, stronger effect = higher value
How it was run: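 Compounds are added to wt1 yeast cultures. Growth is then measured. Inhibition is expressed relative to vehicle-treated controls.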

[3] = NCI Yeast Anticancer Drug Screen. Data for the rad50EPP+ strain (AID 151);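 further: 0% = growth of vehicle-treated control cultures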; details: S. cerevisiae rad50 mutant strain, stronger effect = higher value
How it was run: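 Measured: growth inhibition of rad50EPP+ yeast. Reference: vehicle-treated controls. Screen uses strains with defined genetic alterations in DNA damage repair or cell cycle control.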

[4] = NCI Yeast Anticancer Drug Screen. Data for the mgt1 strain (AID 153); details: S. cerevisiae mgt1 mutant growth inhibition, stronger effect = higher value
How it was run: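 Compounds were applied to mgt1 mutant yeast, and growth was then compared against vehicle-treated control cultures to give percent inhibition.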

[5] = NCI Yeast Anticancer Drug Screen. Data for the rad50 strain (AID 155);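 further: 0% = growth of vehicle-only cultures of the same strain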; details: S. cerevisiae rad50 strain growth inhibition, stronger effect = higher value
How it was run: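 Inhibition values express reduced yeast growth in compound-treated cultures relative to vehicle-treated controls.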

[6] = NCI Yeast Anticancer Drug Screen. Data for the mec2-1 strain (AID 157); details: S. cerevisiae mec2-1 strain, stronger effect = higher value
How it was run: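 Compounds were applied to mec2-1 yeast cells. Their growth was then compared with that of vehicle-treated cultures to give growth inhibition.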

[7] = NCI Yeast Anticancer Drug Screen. Data for the rad14 strain (AID 159);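 further: 0% = growth of vehicle-treated control cultures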; details: S. cerevisiae rad14 strain growth inhibition, stronger effect = higher value
How it was run: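 A mutant yeast strain defective in DNA damage repair is treated with compound; inhibition of its growth is scored against untreated, vehicle-exposed cultures.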

[8] = NCI Yeast Anticancer Drug Screen. Data for the sgs1 mgt1 strain (AID 161);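 further: 0% = growth of cultures given vehicle only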; details: S. cerevisiae sgs1 mgt1 strain, stronger effect = higher value
How it was run: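 Compounds are added to genetically altered yeast, and growth is compared with cultures given vehicle alone to give percent inhibition.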

[9] = NCI Yeast Anticancer Drug Screen. Data for the CLN2oe strain (AID 163);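 further: 0% = growth of vehicle-only control cultures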; details: S. cerevisiae CLN2oe strain, stronger effect = higher value
How it was run: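 Cells of an engineered yeast line with disturbed cell-cycle regulation are treated with compound. Inhibition of growth is then calculated relative to the vehicle-treated reference.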

[10] = NCI Yeast Anticancer Drug Screen. Data for the bub3 strain (AID 167); details: S. cerevisiae bub3 mutant strain, stronger effect = higher value
How it was run: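 Steps: expose the mutant yeast strain to compound; grow alongside vehicle-treated cultures; measure growth; express inhibition against the vehicle cultures.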

[11] = NCI Yeast Anticancer Drug Screen. Data for the wt2 strain (AID 169);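 further: 0% = growth of vehicle-treated yeast cultures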; details: S. cerevisiae wt2 strain growth inhibition, stronger effect = higher value
How it was run: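 Growth of compound-treated yeast is measured and expressed as inhibition relative to vehicle-only controls.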

[12] = NCI Yeast Anticancer Drug Screen. Data for the mlh1 strain (AID 171);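 further: 0% = growth of vehicle-treated control cultures of the same strain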; details: S. cerevisiae mlh1 strain growth inhibition, stronger effect = higher value
How it was run: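 Test agents were incubated with yeast bearing a defined DNA damage repair or cell cycle control alteration; values are growth inhibition normalised to vehicle-treated cultures.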

[13] = NCI Yeast Anticancer Drug Screen. Data for the sgs1 strain (AID 173);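 further: 0% = growth of vehicle-only control cultures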; details: S. cerevisiae sgs1 mutant, stronger effect = higher value
How it was run: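 Strain with an altered DNA repair or cell cycle pathway exposed to compound. Growth then measured. Value = inhibition versus vehicle control.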

[14] = NCI Yeast Anticancer Drug Screen. Data for the mlh1 rad18 strain (AID 175); details: S. cerevisiae mlh1 rad18 strain growth inhibition, stronger effect = higher value
How it was run: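 A repair-deficient yeast strain is exposed to test compound, and growth is scored relative to vehicle-treated controls.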

[15] = NCI Yeast Anticancer Drug Screen. Data for the rad18 strain (AID 177); details: S. cerevisiae rad18 mutant growth inhibition, stronger effect = higher value
How it was run: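 DNA-repair-defective yeast; compound treatment; growth inhibition scored against vehicle.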

[16] = at 5.0 µM (retest, dose inferred, filed as 0.5)
[17] = at 50.0 µM (retest, dose inferred, filed as 5.0)

Measured: growth inhibition

Oc1c(Br)cc(Br)cc1Br
44% (inactive) and 99% (active): [6]; [17]
59.6% (inactive) and 99% (active): [14]; at 50.0 µM
59.5% (inactive) and 98.7% (active): [8]; at 50.0 µM
active: [1]; at 100.0 µM 88% | [2]; at 100.0 µM 91% | [3]; at 100.0 µM 88% | [4]; at 100.0 µM 82% | [5]; at 100.0 µM 91% | [6]; at 100.0 µM 86% | [7]; at 100.0 µM 77% | [8]; [17] 79% and 99% | [9]; at 100.0 µM 89% | [10]; [17] 86% and 98% | [10]; at 50.0 µM 70.3% and 99.2% | [10]; at 100.0 µM 87% | [11]; at 100.0 µM 84% | [12]; at 100.0 µM 78% | [13]; at 100.0 µM 88% | [15]; at 100.0 µM 88%
66.5% (inactive) and 99% (active): [5]; at 50.0 µM
54% (inactive) and 98% (active): [5]; [17]
35% (inactive) and 97% (active): [14]; [17]
inactive: [1]; at 1.2 µM 5% | [1]; at 3.7 µM 2% | [1]; at 11.0 µM 3% | [1]; at 33.0 µM 30% | [2]; at 1.2 µM -4% | [2]; at 3.7 µM -7% | [2]; at 11.0 µM 2% | [2]; at 33.0 µM 37% | [3]; at 1.2 µM 3% | [3]; at 3.7 µM 12% | [3]; at 11.0 µM 30% | [3]; at 33.0 µM 60% | [4]; at 1.2 µM 12% | [4]; at 3.7 µM 1% | [4]; at 11.0 µM 24% | [4]; at 33.0 µM 52% | [5]; at 1.2 µM 10% | [5]; at 3.7 µM 4% | [5]; [16] 41% and -1% | [5]; at 11.0 µM 5% | [5]; at 33.0 µM 41% | [6]; at 1.2 µM -1% | [6]; at 3.7 µM -7% | [6]; [16] 25% and 4% | [6]; at 11.0 µM 1% | [6]; at 33.0 µM 38% | [7]; at 1.2 µM -2% | [7]; at 3.7 µM 3% | [7]; at 11.0 µM 0% | [7]; at 33.0 µM 36% | [8]; [16] 7% | [9]; at 1.2 µM -14% | [9]; at 3.7 µM 7% | [9]; at 11.0 µM -1% | [9]; at 33.0 µM 21% | [10]; at 1.2 µM -5% | [10]; at 3.7 µM 18% | [10]; [16] 40% and 0% | [10]; at 11.0 µM 24% | [10]; at 33.0 µM 39% | [11]; at 1.2 µM -8% | [11]; at 3.7 µM -9% | [11]; at 11.0 µM -8% | [11]; at 33.0 µM 26% | [12]; at 1.2 µM -3% | [12]; at 3.7 µM -19% | [12]; at 11.0 µM -9% | [12]; at 33.0 µM 22% | [13]; at 1.2 µM 13% | [13]; at 3.7 µM 12% | [13]; at 11.0 µM 6% | [13]; at 33.0 µM 37% | [14]; [16] 41% and 15% | [15]; at 1.2 µM 7% | [15]; at 3.7 µM 1% | [15]; at 11.0 µM 3% | [15]; at 33.0 µM 32%
52% (inactive) and 99.5% (active): [6]; at 50.0 µM
